PubChem BioAssay (NCATS)
“And” between values parts separate entries of the source, which are not always exact repeats. Identical values can stand only once. Results filed as inconclusive are left out. Values without a mark were called inactive. The source made the active and inactive calls. Calls come from the whole dose curve; as a rule, active = well fitted curve in the direction sought with a large enough effect; inconclusive = small, poorly fitted or top-dose-only effect, or another doubt; inactive = no such curve, though single readings can be large; an effect the other way counts as inactive or inconclusive.

target: Voltage-gated inwardly rectifying potassium channel KCNH2 (Homo sapiens) (UniProt Q12809); assay: qHTS Assay for Small Molecule Inhibitors of the Human hERG Channel Activity (AID 588834); conditions: U2OS BacMam hERG, FluxOR thallium flux fluorescence; series mostly up to 46.1 µM; activity change, negative = inhibition: at the top concentration;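 note: lower thallium flux fluorescence means stronger hERG block; nearly all actives have a fitted effect of over 50% in size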; for activity change, negative = inhibition: top concentration of the series differs between compounds; % is set by controls: 0 for no effect and ±100 for the full control effect
Method in brief: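 Step 1: BacMam hERG transduction of U2OS, 4 hrs RT. Step 2: overnight 37 °C, plate 2000 cells/well, 4 hr. Step 3: FluxOR load, compound 10 min, stimulate, read fluorescence.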
Potency is the fitted concentration of half-maximal effect.

Voltage-gated inwardly rectifying potassium channel KCNH2 (Homo sapiens), sequence (Q12809 whole entry, looked up): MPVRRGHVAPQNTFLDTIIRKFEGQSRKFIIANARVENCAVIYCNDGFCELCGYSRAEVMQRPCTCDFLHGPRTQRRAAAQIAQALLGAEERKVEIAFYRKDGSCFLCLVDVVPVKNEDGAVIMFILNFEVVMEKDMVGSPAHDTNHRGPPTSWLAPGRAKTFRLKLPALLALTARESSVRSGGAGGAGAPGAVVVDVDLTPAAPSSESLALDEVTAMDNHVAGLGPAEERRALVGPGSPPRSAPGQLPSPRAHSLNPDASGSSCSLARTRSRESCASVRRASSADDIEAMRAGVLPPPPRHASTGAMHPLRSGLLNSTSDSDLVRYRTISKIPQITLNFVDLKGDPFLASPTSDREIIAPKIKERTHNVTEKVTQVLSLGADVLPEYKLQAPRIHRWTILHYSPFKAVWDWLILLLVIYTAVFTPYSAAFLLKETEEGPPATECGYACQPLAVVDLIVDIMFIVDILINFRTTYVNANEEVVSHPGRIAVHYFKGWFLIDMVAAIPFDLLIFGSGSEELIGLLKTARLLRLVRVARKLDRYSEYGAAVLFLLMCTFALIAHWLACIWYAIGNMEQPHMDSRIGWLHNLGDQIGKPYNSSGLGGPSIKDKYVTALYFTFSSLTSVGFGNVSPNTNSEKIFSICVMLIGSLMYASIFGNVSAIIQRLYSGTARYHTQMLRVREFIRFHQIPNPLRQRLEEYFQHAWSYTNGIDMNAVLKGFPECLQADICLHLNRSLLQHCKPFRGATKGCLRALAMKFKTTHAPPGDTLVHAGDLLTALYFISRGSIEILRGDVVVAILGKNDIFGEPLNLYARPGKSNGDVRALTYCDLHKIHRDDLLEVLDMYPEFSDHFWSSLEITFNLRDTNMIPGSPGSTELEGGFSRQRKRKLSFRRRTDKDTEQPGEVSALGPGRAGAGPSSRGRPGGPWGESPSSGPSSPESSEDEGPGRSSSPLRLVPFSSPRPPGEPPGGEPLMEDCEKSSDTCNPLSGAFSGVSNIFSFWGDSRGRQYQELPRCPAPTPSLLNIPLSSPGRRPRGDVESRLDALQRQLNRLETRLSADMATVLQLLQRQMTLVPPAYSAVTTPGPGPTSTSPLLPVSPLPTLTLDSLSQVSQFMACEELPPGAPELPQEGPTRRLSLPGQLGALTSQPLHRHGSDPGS

SMILES | activity change, negative = inhibition | Potency
N#CC(C#N)=Cc1cc(O)c(O)c(O)c1 | 2.09% | –
Clc1ccc(N2CC3CCC(C2)N3)nn1 | -22.1% | –
C[N+]1(C)CCC(OC(=O)C(c2ccccc2)c2ccccc2)CC1 | 1.31% | –
COc1ccc2c(c1)/C(=C/c1cnc[nH]1)C(=O)N2 | 1.48% | –
CC[C@H](C)[C@H]1O[C@]2(C=C[C@@H]1C)C[C@@H]1C[C@@H](C/C=C(\C)[C@@H](O[C@H]3C[C@H](OC)[C@@H](O[C@H]4C[C@H](OC)[C@@H](O)[C@H](C)O4)[C@H](C)O3)[C@@H](C)/C=C/C=C3\CO[C@@H]4[C@H](O)C(C)=C[C@@H](C(=O)O1)[C@]34O)O2 | 131% | –
CCCN(CCC)[C@H]1CCc2c(F)ccc(O)c2C1 | – | 7.08 µM (active)
CC(=O)OCC(=O)[C@H]1CC[C@H]2[C@@H]3CC[C@H]4C[C@H](O)CC[C@]4(C)[C@H]3C(=O)C[C@]12C | 2.83% [at 20.6 µM] | –
Oc1ccc2c3c1O[C@H]1c4oc5ccccc5c4C[C@@]4(O)C(C2)N(CC2CC2)CCC314 (stereo partly specified) | – | 0.355 µM (active)

tested on: not listed separately; assay: S16 Schwann cell viability assay (CellTiter-Glo assay) (AID 624031); conditions: S16 rat Schwann cells viability, 24 h; series mostly up to 57.5 µM; activity change, negative = cytotoxicity: at the top concentration; note: nearly all actives have a fitted effect of over 70% in size;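 for activity change, negative = cytotoxicity: cellular ATP luminescence as a viability measure; plate controls were DMSO-treated cells for no effect and cell-free wells for full effect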
Method in brief: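 Luminescent ATP read-out (CellTiter-Glo) after 24 h compound exposure of native S16 rat Schwann cells at 37 °C. Signals were normalized between cell-free wells and DMSO-treated cells, set as 0% activity.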

SMILES | Potency | activity change, negative = cytotoxicity [%]
[O]=[Cr](=[O])([OH])[O][Cr](=[O])(=[O])[OH] | 4.05 µM (active) and 2.87 µM (active) | –
O=[N+]([O-])c1ccc(F)c([N+](=O)[O-])c1 | – | -2.12
C[CH2][Hg][S]c1ccccc1C(=O)O | 1.28 µM (active) | –
